The sequences below were run against KCNJ11 (assay: pooled miR-30 sensor sort-seq; sequence = guide strand). Settings: shRNA.
Also: reference of the scale not given here.

Q: With TAGTCCACAGAGTAACGTCCGT as the sequence, how does the sensor-assay potency score (higher = more potent) read?
A: -0.814

Q: How did the sensor-assay potency score (higher = more potent) turn out when TTTGACGGTGTTGCCAAACTTG was run?
A: -0.73

Q: For TACAATGGGCACAAAGCGCTGG, which sensor-assay potency score (higher = more potent) is on record?
A: 0.352

Q: How did the sensor-assay potency score (higher = more potent) turn out when TTGACGGTGTTGCCAAACTTGG was run?
A: -1.46

Q: With TTGCGTACCACCTGCATGTGGA as the sequence, how does the sensor-assay potency score (higher = more potent) read?
A: -0.169

Q: TAGCATAGTGACAAGTGCCTTG was tested. Which sensor-assay potency score (higher = more potent) did it give?
A: 0.123

These sequences were tested against KCNJ4 in the same assay as above. Settings: shRNA.

Q: For TAGCGCTGCGACTTGTTGCTCA, which sensor-assay potency score (higher = more potent) is on record?
A: 0.0555

Q: TTGGCCGTTCTTCTTGACGAAG was tested. Which sensor-assay potency score (higher = more potent) did it give?
A: -1.51

Q: TCTCGTAGCAGAAGGCACTGGG was tested. Which sensor-assay potency score (higher = more potent) did it give?
A: 0.705

Q: Which sensor-assay potency score (higher = more potent) does the source give for TAGTCCACCTTGTAGTGGCTCT here?
A: -0.556

Q: How did the sensor-assay potency score (higher = more potent) turn out when TTACTCTCCTGCAGCTCCCGGG was run?
A: -0.832

Q: TAGGTCTTGTGAAAACGTGAGT was tested. Which sensor-assay potency score (higher = more potent) did it give?
A: -0.691

Q: Which sensor-assay potency score (higher = more potent) does the source give for TCGCTGGCCAGGTAGGAGCTGC here?
A: -1.22

Q: How did the sensor-assay potency score (higher = more potent) turn out when TAGGAGATGTTGTCCAGCGGGA was run?
A: -0.546

Q: For TCGCGCACCGAAATGACCGCGT, which sensor-assay potency score (higher = more potent) is on record?
A: -0.495

Q: How did the sensor-assay potency score (higher = more potent) turn out when TTGTAGTGGCTCTTCTCCTCGA was run?
A: -0.739

Q: With AAAACGTGAGTAGTCCACCTTG as the sequence, how does the sensor-assay potency score (higher = more potent) read?
A: -0.537

Q: ATGAAGGAGTCGATGACGCAGC was tested. Which sensor-assay potency score (higher = more potent) did it give?
A: -1.02

The sequences below were run against KCNK12 in the same assay as above. Settings: shRNA.

Q: For TACATGGCCGAGGCGCAGCAGG, which sensor-assay potency score (higher = more potent) is on record?
A: -1.41

Q: TTGAGCACCTGCTTGATGAGGA was tested. Which sensor-assay potency score (higher = more potent) did it give?
A: 0.236

Q: With TTGTTCATGATGCCCAGCGCGC as the sequence, how does the sensor-assay potency score (higher = more potent) read?
A: -1.54

Q: TCGAGCGCCGAGAAGACTGTGG was tested. Which sensor-assay potency score (higher = more potent) did it give?
A: -0.801

Q: With TTGAAGAACAGGATGGTCCCAG as the sequence, how does the sensor-assay potency score (higher = more potent) read?
A: 0.312

Q: TTGATGAGGATGGAGATGACGT was tested. Which sensor-assay potency score (higher = more potent) did it give?
A: -0.352

Q: AAGAGGTTGAAGAACAGGATGG was tested. Which sensor-assay potency score (higher = more potent) did it give?
A: -0.732

Q: With TTCTGCAGCAGCGCCAGCGACA as the sequence, how does the sensor-assay potency score (higher = more potent) read?
A: -1.81

Q: With AGTAAATGCAGCACACGCCGAG as the sequence, how does the sensor-assay potency score (higher = more potent) read?
A: -1.04

Q: With TTGACGCACACGCTGCGCGGGT as the sequence, how does the sensor-assay potency score (higher = more potent) read?
A: -0.763

Q: For TCGTTGAGGTGCGAACGGCGGC, which sensor-assay potency score (higher = more potent) is on record?
A: -1.1

Q: With TTGAGGTGCGAACGGCGGCAGC as the sequence, how does the sensor-assay potency score (higher = more potent) read?
A: -1.57

These sequences were tested against KCNK6 in the same assay as above. Settings: shRNA.

Q: How did the sensor-assay potency score (higher = more potent) turn out when TAGACTGTGACCAGCACCTTGT was run?
A: -0.385

Q: Which sensor-assay potency score (higher = more potent) does the source give for TCGGAGCCTGGCTTCGTGCGGC here?
A: -0.634

Q: With TTGCTGGTGCGACTCCGGCTGG as the sequence, how does the sensor-assay potency score (higher = more potent) read?
A: -1.34

Q: With TCCTCATCCGCATTGAAACTGG as the sequence, how does the sensor-assay potency score (higher = more potent) read?
A: -1.46

Q: How did the sensor-assay potency score (higher = more potent) turn out when TAGTCGGTGTGGGAGCTGGCAG was run?
A: -1.57

Q: Which sensor-assay potency score (higher = more potent) does the source give for TCATCCGCATTGAAACTGGCAG here?
A: -0.75

Q: For TAAAGCAGAAGTAGAAGGCATC, which sensor-assay potency score (higher = more potent) is on record?
A: -0.372

Q: Which sensor-assay potency score (higher = more potent) does the source give for TTAGCAAGCACGACCCGCCCCA here?
A: -0.345

Q: With TGGAGGTCGGACACGTGGCGGA as the sequence, how does the sensor-assay potency score (higher = more potent) read?
A: -1.12

Q: Which sensor-assay potency score (higher = more potent) does the source give for TAGAAGGCATCCAAGAAGCTCC here?
A: -0.185

From the OligoGym collection
